About 83,000 compounds went through this panel and 20% of them were active in at least one assay; those are over-represented in the sample as a whole.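 Single-dose data. Exposure time 48 hours. Values below 10 considered active.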 Values without a mark were called inactive. Calls of active or inactive are those of the source.

Among the test systems are HCT-15 colon; HT29 colon; SNB-75 CNS; SNB-19 CNS; U251 CNS; PC-3 prostate; SK-MEL-5 melanoma; UACC-62 melanoma; LOX IMVI melanoma; SK-MEL-28 melanoma; SK-MEL-2 melanoma; EKVX NSCLC; SN12C renal; UO-31 renal; TK-10 renal; ACHN renal; CAKI-1 renal; A498 renal; CCRF-CEM leukemia; MOLT-4 leukemia.
Common to all, as to experiment: NCI-60 one-dose screen, 48 h (100 = growth as untreated, 0 = no growth, -100 = all killed)
Holding throughout (settings): 10 µM

For `C[C@]12CC[C@H]3[C@@H](CCC4=CC(=O)CC[C@@]43C)[C@@H]1CC[C@@H]2c1csc(N)n1`, the growth in the assay on HCT-15 colon was 46.5%; in the assay on HT29 colon it was 56.6%; with SNB-75 CNS, 92.5%; in the assay with SNB-19 CNS it was 71.5%; in the assay with U251 CNS it was 56.9%; in the assay on PC-3 prostate, 19.3%. In addition, the growth with SK-MEL-5 melanoma was 9.04% (active); with UACC-62 melanoma it was 41.8%; with LOX IMVI melanoma, 59.3%; in the assay on SK-MEL-28 melanoma, 82.8%; in the assay on SK-MEL-2 melanoma, 62.9%; in the assay on EKVX NSCLC it was 23.6%. The growth is 71.8% in the assay on SN12C renal; 44% with UO-31 renal; 87.3% in the assay with TK-10 renal; 77.2% in the assay with ACHN renal; 47.3% in the assay with CAKI-1 renal; 84.3% with A498 renal. Moreover, the growth in the assay with CCRF-CEM leukemia is 42.1%; in the assay on MOLT-4 leukemia, 27.7%.
With `COc1cc(-c2n/c(=C\c3c(O)[nH]c4ccccc34)cc3c2=Nc2ccccc2-3)cc(OC)c1OC`, the growth in the assay on HCT-15 colon is 14.3%; in the assay on HT29 colon it was 4.2% (active); with SNB-75 CNS, 5.55% (active); in the assay with SNB-19 CNS it was 37.7%; in the assay on U251 CNS, 12.5%; with PC-3 prostate, 30.2%. The growth was 2.12% (active) in the assay on SK-MEL-5 melanoma; 40% with UACC-62 melanoma; 25.8% in the assay on LOX IMVI melanoma; 42.8% in the assay on SK-MEL-28 melanoma; 35.6% in the assay with SK-MEL-2 melanoma; 45.8% in the assay with EKVX NSCLC. Besides, the growth with SN12C renal is 34.3%; in the assay on UO-31 renal, 33.9%; with TK-10 renal it was 57.9%; in the assay on ACHN renal it was 37.2%; with CAKI-1 renal it was 29.5%; with A498 renal, -16.3% (active). Moreover, the growth in the assay on MOLT-4 leukemia is -13.5% (active).
Turning to `COc1cc(NS(C)(=O)=O)ccc1Nc1c2ccc(Cl)cc2nc2c(OC)cccc12`, the growth in the assay with HCT-15 colon was -15.4% (active); in the assay on HT29 colon, -37.3% (active); in the assay on SNB-75 CNS, -13.4% (active); in the assay on SNB-19 CNS it was 32.8%; in the assay on U251 CNS, 5.31% (active); with PC-3 prostate, 31.9%. In addition, the growth with SK-MEL-5 melanoma was 0.832% (active); in the assay on UACC-62 melanoma, -8.98% (active); in the assay on LOX IMVI melanoma, -58.7% (active); with SK-MEL-28 melanoma it was 52.4%; with SK-MEL-2 melanoma it was -45.2% (active); in the assay with EKVX NSCLC it was 70.4%. The growth in the assay with SN12C renal is -10.7% (active); in the assay with UO-31 renal, 5.23% (active); with TK-10 renal it was -55.3% (active); in the assay on ACHN renal, -46.4% (active); in the assay with CAKI-1 renal, -37% (active); with CCRF-CEM leukemia it was 2.75% (active). Further, the growth in the assay on MOLT-4 leukemia was -2.38% (active).
`CCSc1nc2c([nH]1)c(=O)n(C)c(=S)n2C`: the growth in the assay with HCT-15 colon was 105%; in the assay on HT29 colon it was 109%; in the assay with SNB-75 CNS it was 126%; in the assay on SNB-19 CNS, 109%; in the assay on U251 CNS, 105%; with PC-3 prostate, 101%. Also, the growth is 119% with SK-MEL-5 melanoma; 105% in the assay on UACC-62 melanoma; 96.9% with LOX IMVI melanoma; 128% in the assay on SK-MEL-28 melanoma; 111% in the assay on SK-MEL-2 melanoma; 95.5% with EKVX NSCLC. Further, the growth in the assay on SN12C renal was 107%; in the assay on UO-31 renal it was 98.2%; in the assay on TK-10 renal, 101%; in the assay on ACHN renal, 102%; with CAKI-1 renal it was 100%; with A498 renal, 108%. Also, the values for the growth in the assay with CCRF-CEM leukemia and in the assay with MOLT-4 leukemia were 100% and 108%, respectively.
Consider `O=C1CC[C@@H](C(=O)N[C@H]2CSSC[C@@H](C(=O)NCCc3ccccc3)NC(=O)[C@H](Cc3ccccc3)NC(=O)[C@@H]3CCCN3C(=O)[C@@H]3CCCN3C2=O)N1`, for which the growth is 102% in the assay with HCT-15 colon; 102% in the assay with HT29 colon; 92.7% in the assay on SNB-75 CNS; 102% in the assay with SNB-19 CNS; 96.8% in the assay on U251 CNS; 84.1% with PC-3 prostate. Also, the growth is 100% with SK-MEL-5 melanoma; 94.6% in the assay on UACC-62 melanoma; 94.1% in the assay with LOX IMVI melanoma; 102% with SK-MEL-28 melanoma; 94.2% in the assay with SK-MEL-2 melanoma; 101% in the assay with EKVX NSCLC. The growth in the assay with UO-31 renal is 99.1%; in the assay with TK-10 renal it was 86.9%; in the assay on ACHN renal, 104%; in the assay on CAKI-1 renal, 97.3%; with A498 renal, 91.2%; in the assay with CCRF-CEM leukemia it was 69.4%. Also, the growth in the assay with MOLT-4 leukemia was 85.8%.
With `O=C(O)CCCN1C(=O)NC2(C1=O)c1ccccc1-c1ccccc12`, the growth with HCT-15 colon is 102%; in the assay on HT29 colon, 93.3%; in the assay on SNB-75 CNS, 88.9%; in the assay on SNB-19 CNS it was 104%; with U251 CNS, 94.7%; in the assay with PC-3 prostate it was 94.4%. Also, the growth in the assay with SK-MEL-5 melanoma is 96%; in the assay on UACC-62 melanoma it was 99.3%; in the assay with LOX IMVI melanoma, 94.8%; in the assay on SK-MEL-28 melanoma, 107%; in the assay with SK-MEL-2 melanoma, 83.2%; in the assay on EKVX NSCLC, 98.3%. Also, the growth in the assay on UO-31 renal is 88.4%; in the assay on TK-10 renal, 90.1%; with ACHN renal, 104%; with CAKI-1 renal, 98.4%; with A498 renal it was 101%; in the assay with CCRF-CEM leukemia it was 96.5%. Besides, the growth in the assay on MOLT-4 leukemia is 101%.
For the compound `S=c1c2ncccc2c(-c2ccccn2)nn1Cc1ccccn1`, the growth in the assay with HCT-15 colon was 98.9%; in the assay with HT29 colon it was 93.7%; with SNB-75 CNS, 77.1%; in the assay with SNB-19 CNS, 103%; in the assay on U251 CNS, 95%; with PC-3 prostate it was 73.8%. Moreover, the growth is 105% in the assay with SK-MEL-5 melanoma; 104% with UACC-62 melanoma; 94.8% with LOX IMVI melanoma; 117% in the assay with SK-MEL-28 melanoma; 92.1% with SK-MEL-2 melanoma; 99.3% in the assay with EKVX NSCLC. The growth with UO-31 renal is 82.2%; with TK-10 renal it was 99.5%; in the assay with ACHN renal, 104%; in the assay on CAKI-1 renal, 92.1%; with A498 renal it was 134%; in the assay with CCRF-CEM leukemia, 84.2%. The growth in the assay with MOLT-4 leukemia is 93.3%.
Take `COc1ccc(-c2nnc(N3CCN(C(=O)CN4CCN(c5ccc(Cl)cc5)CC4)CC3)nc2-c2ccc(OC)cc2)cc1`: the growth with HCT-15 colon was 76.8%; in the assay on HT29 colon it was 37.3%; in the assay with SNB-75 CNS it was 81.4%; in the assay on SNB-19 CNS, 94.7%; with U251 CNS, 80.3%; with PC-3 prostate, 25.6%. For the same compound, the growth is 51% in the assay on SK-MEL-5 melanoma; 58.8% in the assay on UACC-62 melanoma; 75.9% with LOX IMVI melanoma; 86.7% with SK-MEL-28 melanoma; 65.7% in the assay on SK-MEL-2 melanoma; 45.4% in the assay with EKVX NSCLC. Also, the growth in the assay with SN12C renal is 57.5%; with TK-10 renal, 90.6%; in the assay with ACHN renal, 85%; in the assay on A498 renal it was 73.7%; in the assay on CCRF-CEM leukemia, 47.2%; with MOLT-4 leukemia, 8.77% (active).

(Values after PubChem BioAssay (NCI).)
